Assay outcomes (PubChem BioAssay)
TRPM1 prom inh: inhibitors of MITF-dependent TRPM1 promoter reporter, primary screen, cell-based, SK-MEL-5, single point, luciferase. SK-MEL-5 TRPM1 promoter luciferase, 24 h. inhibition, % at 12.5 µM. actives 0.83% (n = 330,000). AID 488899, 2010;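 active = mean inhibition across replicates of 60% or more, whatever share of single replicates reaches that level; inconclusive = some that reach 60%, reason not given; inactive = mean inhibition across replicates below 60%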
KKLEB tox: cytotoxicity in KKLEB CF airway cells, primary screen, cytotoxicity control for CF NF-kB inhibitor project, cell-based, uHTS, fluorescence assay plates. KKLEB CF airway cells viability, ATPlite luminescence, overnight; active compounds read low; cells stimulated with P. aeruginosa culture filtrate. activity change (cytotoxicity), % at 5 µM. actives 0.36% (n = 360,000). AID 602141, 2011;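 active = corrected activity change at or below -50% at 5 µM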
CF NFkB block: inhibitors of PAF-induced NF-kB signaling, primary screen, cell-based, GFP fluorescence, uHTS. actives 0.86% (n = 360,000). inhibition, % at 5 µM. KKLEB NF-kB-GFP reporter, GFP fluorescence overnight. AID 588850, 2011;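 active = at least 50% inhibition at 5 µM, scaled per plate between neutral and stimulator controls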;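 note: PAF is a Pseudomonas aeruginosa culture filtrate used as stimulus; plate controls were PAF-stimulated DMSO wells for no effect and unstimulated DMSO wells for full effect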
Peg3 promoter: Peg3 promoter-driven luciferase inhibitors, primary screen, cell-based, HeLa, luciferase luminescence. HeLa PEG-Prom luciferase reporter, overnight. inhibition, % at 20 µM. actives 1.7% (n = 360,000). AID 588405, 2011;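 active = inhibition of at least 50% at 20 µM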
HIF-2a inh: HIF-2a reporter inhibitors, primary screen, luminescence, 786-0 RCC cells; 786-0 RCC cells HIF-2a reporter, luciferase luminescence, overnight; inhibition, % at 18.8 µM; actives 0.72% (n = 360,000); AID 624352, 2012;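 active = inhibition of the luminescence signal of 40% or more relative to plate controls, in a single-dose primary screen at 18.75 µM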
Shn3 inh set2: reduction of Shn3 3'UTR firefly luciferase signal, primary screen, Schnurri-3 inhibitor project, cell-based, Clone20 osteoblasts, set 2. inhibition, % at 12.5 µM. actives 0.52% (n = 360,000). Clone20 osteoblast Shn3 3'UTR firefly luciferase, 24 h. AID 588674, 2011;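 active = mean inhibition of at least 75% with every replicate also reaching 75%; inconclusive = mean inhibition at least 75% but some replicate below; inactive = mean inhibition below 75%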;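 note: 0% = median of neutral control wells and 100% = pilot-screen positive control compound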
* = called active by the depositor; ? = inconclusive; . = no result given. Compounds with a hit are over-represented: about 2.7% of the library has one in this group of screens.

SMILES	TRPM1 prom inh	KKLEB tox	CF NFkB block	Peg3 promoter	HIF-2a inh	Shn3 inh set2
Cc1cc(C)n(-c2ccc(NN=C(C#N)C#N)cc2)n1	7	-2	76*	-2	3	11
NC(Cc1ccc(Cl)cc1)c1csc(Nc2ccccn2)n1 (configuration not stated)	.	-15	24	73*	-27	-8
CC1OC(OC2CC(O)C3(CO)C4C(O)CC5(C)C(C6=CC(=O)OC6)CCC5(O)C4CCC3(O)C2)C(O)C(O)C1O (configuration not stated)	87*	-51*	91*	110*	84*	-10
O=S(=O)(c1ccc(Cl)cc1)N1Cc2cc(Br)ccc2-n2nncc2C1	.	-14	-10	8	7	-9
COc1ccc(C(=O)N/N=C/C23CC[C@@H](O)CC2(O)CC[C@@H]2[C@@H]3CCC3(C)C(C4=CC(=O)OC4)CCC23O)cc1 (some centres not stated)	41	23	-16	66*	13	-1
COc1ccc(CNCCc2c[nH]c3ccccc23)c(OC)c1C	-3	-14	21	109*	3	6
COc1ccccc1C=C1C(=O)NC(=S)NC1=O	5	14	-26	-2	3	11
O=c1[nH]c(=O)n(-c2ccccc2)c(O)c1/C=C1/C(c2ccccc2)=Nc2ccccc21	-6	-19	60*	-51	-62	-16
N#CC(C#N)=NNc1ccc(-n2ccc(C(F)(F)F)n2)cc1	42	-46	79*	21	-21	.
NC(Cc1ccccc1)c1csc(Nc2ccccn2)n1 (configuration not stated)	.	7	-8	-169	-132	-3
CN1C(=O)/C(=C/c2cccn2-c2ccc3ccccc3c2)C(=O)NC1=S	?	5	41	92*	-1	29
O=C1NC(=O)N(Cc2ccco2)C(=O)/C1=C/c1ccc(-c2cccc([N+](=O)[O-])c2)o1	10	-1	19	29	65*	31
Cc1[nH]nc2ccc(-c3cncc(OC[C@@H](N)Cc4c[nH]c5ccccc45)c3)cc12	91*	-87*	85*	100*	75*	96*
COc1cc(C)c(CNCCc2c[nH]c3ccccc23)cc1C	42	-9	22	95*	17	39
Cc1cc(O)c2c(c1)C(=O)C13C(=C2O)C(=O)[C@H]2[C@@H](O)[C@@H]1[C@H]1[C@H](O)[C@@H]3C(=O)C3=C(O)c4c(O)cc(C)cc4C(=O)C312 (some centres not stated)	35	-14	79*	19	-18	58
CC(C)(C)n1nnnc1C(c1cccs1)N1CCC2(CC1)C(=O)NCN2c1ccccc1 (configuration not stated)	.	-15	-60	-5	13	-6
COC(=O)C1=C(c2ccc3ccccc3c2)C[C@@H]2CC[C@H]1N2C(=O)NCc1ccc(C(F)(F)F)cc1	2	-21	10	25	18	56
O=S(=O)(c1cc(Cl)cc(Cl)c1)N1Cc2cc(N3CCOCC3)ccc2-n2nncc2C1	.	-26	20	2	-3	3
Cc1ccc(OC(=O)N(C)C[C@@H]2OCc3cnnn3CCCC(=O)N([C@@H](C)CO)C[C@H]2C)cc1	.	-15	7	-1	9	-3
O=c1[nH]c2ccccc2n1C1CCN(C(CCc2ccccc2)c2nnnn2-c2ccc3c(c2)OCCO3)CC1 (configuration not stated)	.	-90*	60*	90*	-33	60
CC[n+]1c(/C=C/C=C/c2ccc(N(C)C)cc2)sc2ccccc21	71*	18	-26	65*	-19	84
O=C(NN=Cc1ccc(N(CCCl)CCCl)cc1)C(=O)c1c[nH]c2ccccc12	12	-13	12	17	-3	11
O=C(NCC1=C(c2cccc3ccccc23)C[C@@H]2CC[C@H]1N2Cc1ccco1)c1cccs1	.	-2	8	26	4	29
Cc1ccccc1C(=O)N1Cc2cnnn2-c2ccccc2C1C#N (configuration not stated)	-7	14	-8	-15	2	-2
Cc1ccccc1-c1ccc2c(c1)CNCc1cnnn1-2	.	-19	-26	-135	-167	-67
SMILES	TRPM1 prom inh	KKLEB tox	CF NFkB block	Peg3 promoter	HIF-2a inh	Shn3 inh set2
COC(=O)[C@@]1(Sc2ccc(C)cc2)CC(=O)N(P(=O)(OC)OC)[C@@H]1c1ccccc1	.	.	.	.	-1	.
O=C1NCN(c2ccccc2)C12CCN(C(c1cc3ccccc3o1)c1nnnn1C1CCCCC1)CC2 (configuration not stated)	.	-24	47	19	-23	-2
O=c1[nH]c2ccccc2n1C1CCN(C(c2ccnc3ccccc23)c2nnnn2-c2ccc3c(c2)OCCO3)CC1 (configuration not stated)	.	-70*	77*	62*	-19	3
C[C@]12CC[C@@H](O)CC1=CCC1C2CC[C@@]2(C)C1CC[C@@H]2O (some centres not stated)	.	0	5	-8	2	6
c1ccc2c(c1)[IH]c1ccccc1-2	88*	0	-49	96*	52*	91*
FC(F)(F)c1ccc(-c2ccc3c(c2)CNCc2cnnn2-3)cc1	.	-13	-16	-204	-172	20
O=C1NC(=O)N(c2ccccc2)C(=O)/C1=C/c1ccc(Sc2ccccc2)o1	33	-6	11	50*	28	20
O=C1NCN(c2ccccc2)C12CCN(C(CCc1ccccc1)c1nnnn1C1CCCCC1)CC2 (configuration not stated)	.	-1	13	50	-36	57
CC(C)n1c(O)c(C2c3cc(Cl)ccc3Oc3[nH]c(=O)n(C(C)C)c(=O)c32)c(=O)[nH]c1=O (configuration not stated)	102*	1	91*	115*	94*	79
C[C@@H]1CN([C@H](C)CO)C(=O)CCCn2nncc2CO[C@@H]1CN(C)C(=O)Oc1ccc2ccccc2c1	.	-6	19	-3	1	2
C[N+](C)(C)CC#CCOC(=O)Nc1cccc(Cl)c1	0	17	-2	84*	-3	-3
